Compound activity from PubChem BioAssay.
An excerpt weighted towards active compounds, which were near 8.1% of everything screened.
ClpP mod: qHTS Assay for Activators of ClpP; Potency, µM (highest dose often 57.5 µM), for inactives: at the highest dose activity change, negative = active; 340,000 compounds, 1.9% hits; ATP-dependent Clp protease proteolytic subunit (Bacillus subtilis (strain 168)), P80244; purified B. subtilis ClpP, FRET peptide cleavage, 20 min; active means well fitted falling curve with a large enough effect; inconclusive means small, poorly fitted or top-dose-only effect; inactive means no such curve, though single readings can be large or run the other way; further: the source files actives as falling curves though it sought activators and does not explain the sign; nearly all actives have a fitted effect of over 65% in size
Target sequence (P80244 whole entry, looked up): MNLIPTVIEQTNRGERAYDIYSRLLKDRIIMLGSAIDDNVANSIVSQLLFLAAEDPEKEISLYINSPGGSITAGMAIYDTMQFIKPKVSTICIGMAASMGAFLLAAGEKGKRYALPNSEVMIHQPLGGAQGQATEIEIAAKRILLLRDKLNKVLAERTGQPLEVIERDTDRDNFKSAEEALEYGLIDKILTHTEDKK
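FRET quenching reversal measured ClpP activation: 10 microg/mL B. subtilis ClpP at pH 8 with the FRET-FV decapeptide, read at 430 nm after 320 nm excitation. The 20-min minus 0-min signal was scaled between DMSO/no-enzyme wells and ADEP (5.8 microM final).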
VP16 counter: counter-screen for ROR gamma inhibitors: Gal4-VP16 reporter; Drosophila S2 Gal4-VP16 UAS-luciferase, luminescence, 20 h; Potency, µM (top dose mostly 53.6 µM), inactives show at the top dose activity, negative = inhibition, hits mostly inhibitors; 310,000 compounds, 3.5% hits; AID 2546;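 further: Gal4-VP16 expression switched on by copper sulfate through the metallothionein promoter; on the % scale 0 is the no-effect control and ±100 the full control effect; nearly all actives have a fitted effect of over 50% in size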
Epigenetic derep: derepresses silenced GFP reporter in murine cells; murine LDR cells, GFP reporter derepression, 30 h; 280,000 compounds, 0.2% hits; Potency, µM (highest dose often 53.9 µM), inactives show at the highest dose GFP activation, actives largely listed as activators; further: % of control where 0% means no effect; nearly all actives have a fitted effect of over 60% in size
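Readout is the number of GFP-expressing murine LDR cells, counted by cytometry following washing. Cells were treated with compound for 30 h at 37 C; the stably integrated CMV-GFP locus is normally silent.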
RORg inh: ROR gamma (mouse) transcription inhibition. AID 2551. Drosophila S2 Gal4-RORgamma UAS-luciferase reporter, 20 h. Potency, µM (highest dose often 53.6 µM), for the others: at the highest dose activity change, negative = inhibition, hits mostly inhibitors. 310,000 compounds, 5.4% hits; further: on the % scale 0 is the no-effect control and ±100 the full control effect; nearly all actives have a fitted effect of over 60% in size
Target sequence (P51450 whole entry, looked up, the tested form may be a part): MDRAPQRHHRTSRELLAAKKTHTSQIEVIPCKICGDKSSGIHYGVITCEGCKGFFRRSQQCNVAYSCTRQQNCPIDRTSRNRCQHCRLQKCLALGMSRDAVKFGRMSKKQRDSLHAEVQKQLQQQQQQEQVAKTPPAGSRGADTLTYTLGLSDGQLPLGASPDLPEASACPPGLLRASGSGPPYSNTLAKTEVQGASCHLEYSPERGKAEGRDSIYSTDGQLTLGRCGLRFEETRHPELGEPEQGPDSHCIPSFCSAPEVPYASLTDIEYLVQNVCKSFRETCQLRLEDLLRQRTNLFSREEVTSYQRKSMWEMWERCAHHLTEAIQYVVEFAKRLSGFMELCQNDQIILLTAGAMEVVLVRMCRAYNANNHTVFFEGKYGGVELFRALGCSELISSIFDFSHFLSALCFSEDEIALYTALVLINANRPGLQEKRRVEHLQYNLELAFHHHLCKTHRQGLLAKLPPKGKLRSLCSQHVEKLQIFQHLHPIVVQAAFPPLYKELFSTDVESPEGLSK
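Luciferase reporter read in Schneider cells carrying Gal4-RORγ (mouse) and UAS-Photinus luciferase; cells given compound 1 h before 700 uM copper sulfate induction, then incubated 20 h at ambient temperature.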
Sfp inh: blocks B. subtilis Sfp PPTase activity | 310,000 compounds, 3.5% hits | Potency, µM, without a hit: largest response in the series, negative = inhibition, usual class: inhibitors | Q9F4F7 | Biochemical Sfp PPTase activity, qHTS | AID 1490;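 further: the enzyme is Sfp with the accession as filed and its product quenches rhodamine fluorescence; 0% = enzyme reaction without inhibitor and -100% = no enzyme wells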
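Buffer: 50 mM Hepes-Na pH 7.6, 10 mM MgCl2, 0.01% Nonidet P-40, 0.01% BSA. Enzyme 15 nM, pre-exposed to compound 15 min; substrates then added and fluorescence change tracked over 30 min.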
PINK1 modulator: changes PINK1 expression; Potency, µM (titrated, usually from 76.6 µM), for the others: at the highest dose activation (PINK1 increase), most hits filed as activators; 410,000 compounds, 0.2% hits; PINK1 immunofluorescence, high-content cytometry, 24 h; AID 624263; active means well fitted activation curve with a large enough effect; inconclusive means small, poorly fitted or top-dose-only effect; cell line not stated here; further: % of control where 0% means no effect; nearly all actives have a fitted effect of over 65% in size
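A stable cell line was treated with compounds at 5 concentrations for 24 hours, with CCCP as control. PINK1 levels and mitochondrial localization were measured by immunofluorescence with mitochondrial, cell and nuclear markers after fixation, read by laser-scanning cytometry.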
An asterisk follows results filed as active; [ ] = remark or other dose. Unless noted, the call rests on the fitted dose curve; in most records, active means well fitted curve in the direction sought with a large enough effect; inconclusive means small, poorly fitted or top-dose-only effect, or another doubt; inactive means no such curve, though single readings can be large; an effect the other way counts as inactive or inconclusive. Potency means the concentration at half of the fitted maximal effect.

Screening Cc1cccc(NC(=O)C(=O)NCC(c2cccnc2)N2CCc3ccccc32)c1C (stereo unspecified) returned ClpP mod 0.1%, Epigenetic derep 1.4% and PINK1 modulator -0.7%.
Cc1oc(-c2cccc(Br)c2)nc1Cn1c(=O)cc(-c2ccccc2)c2c(C)nn(C)c21 was read as ClpP mod -7.5%, Epigenetic derep 0.0% and PINK1 modulator 3.2%.
`CCn1ccc2cc(S(=O)(=O)N3CCC(C(=O)NCCc4ccc(SC)cc4)CC3)ccc21` gave ClpP mod -10.9%, Epigenetic derep -1.7% and PINK1 modulator 5.2%.
Screening Cc1ccccc1C1CC(=O)Oc2ccc(O)cc21 (stereo unspecified) returned VP16 counter -3.8%[96.6 µM], Epigenetic derep -3.4%[96.6 µM], RORg inh -12.1%[96.6 µM] and Sfp inh 126µM*.
`N/C(=N\OC(=O)c1ccccc1Br)c1ccc([N+](=O)[O-])cc1` gave ClpP mod 1.1%, VP16 counter inconclusive, RORg inh inconclusive, Sfp inh 15.6% and PINK1 modulator 0.7%.
`COC(=O)c1ccc(NC(=O)C(C)Sc2nc(=O)cc(N)n2CCc2ccccc2)cc1` (stereo unspecified) gave ClpP mod -4.0%, Epigenetic derep 0.8% and PINK1 modulator 0.9%.
Screening COc1ccc2c(c1)-c1nc(-n3ncc(C(=O)NCc4cccc(C)n4)c3C3CC3)ncc1CC2 returned PINK1 modulator 0.0%.
For CCOC(=O)c1c(N)sc(=S)c2c1CCC2 the results were ClpP mod -1.0%, VP16 counter 4.1%, Epigenetic derep -0.4%, RORg inh 4.1%[10 µM], Sfp inh 31.6µM* and PINK1 modulator 3.7%.
NC1(c2ccc(-c3nc4ccn5c(=O)[nH]nc5c4cc3-c3ccccc3)cc2)CCC1 was read as ClpP mod 4.7% and PINK1 modulator -0.8%.
CCC(C)NC(=S)Nc1ccc(F)cc1 (stereo unspecified) was read as ClpP mod 1.6%, VP16 counter inconclusive, Epigenetic derep 1.1%, RORg inh 10µM*, Sfp inh -2.3% and PINK1 modulator 0.8%.
`CCCN1CNc2c(c(=O)[nH]c(=S)n2CCc2cccc(OC)c2)C1` gave ClpP mod -1.0% and PINK1 modulator 0.3%.
`CN(CCN(C)c1nc(-c2cccs2)nc2ccccc12)C(=O)OC(C)(C)C` gave ClpP mod -9.6% and PINK1 modulator 3.4%.
For COc1ccc(-c2nc3ccccc3o2)cc1NC(=O)COc1ccc(C(C)(C)C)cc1 the results were ClpP mod 4.8%, Epigenetic derep -1.6% and PINK1 modulator 0.7%.
Screening CCC1CN(Cc2cccn2-c2ccccn2)Cc2cc(OC)ccc2O1 (stereo unspecified) returned PINK1 modulator -0.3%.
For Cc1csc2nc(COC(=O)c3ccc(NC(=O)C(C)Oc4ccccc4)cc3)cc(=O)n12 (stereo unspecified) the results were ClpP mod 2.7%, Epigenetic derep 1.8% and PINK1 modulator -0.3%.
Cc1cc(C)n2[nH]c(=O)c(N=Nc3cccc(C(F)(F)F)c3)c2n1 was read as ClpP mod -2.2%, VP16 counter inconclusive, Epigenetic derep 0.1%, RORg inh 12.6µM*, Sfp inh 6.2% and PINK1 modulator -0.3%.
Screening CCN(CC)CCCNC(=O)c1ccc(Cn2c(=O)[nH]c3cc(OC)c(OC)cc3c2=O)cc1 returned ClpP mod 3.9%, Epigenetic derep 6.4% and PINK1 modulator 0.9%.
`c1coc(CNc2nc(N3CCCCC3)nc3ccccc23)c1` gave ClpP mod 22.4µM*, VP16 counter inconclusive, Epigenetic derep 0.0%, RORg inh 1.1%, Sfp inh inconclusive and PINK1 modulator 1.6%.
O=C(CCCN1C(=O)/C(=C\c2ccco2)SC1=S)Nc1ccc(O)cc1C(=O)O was read as VP16 counter 14.1µM*, RORg inh 11.2µM*, Sfp inh 50.1µM* and PINK1 modulator -0.8%.
`COc1ccc2[nH]c(C(=O)O)c(CCNC(C)=O)c2c1` gave ClpP mod 8.91µM*, VP16 counter 4.6%, Epigenetic derep -0.2%, RORg inh -6.3%, Sfp inh 11.8% and PINK1 modulator 0.4%.
For Cc1ccc2[nH]c3c(=O)n(CCc4cnc[nH]4)cnc3c2c1 the results were ClpP mod 15.8µM*, VP16 counter -0.5%, Epigenetic derep 0.7%, RORg inh 14.9%, Sfp inh 3.2% and PINK1 modulator 1.8%.
For O=C(Sc1nnnn1C1CCCCC1)c1cccs1 the results were VP16 counter 7.1%, Epigenetic derep 0.0%, RORg inh inconclusive and Sfp inh 35.5µM*.
`COCc1nnc(NC(=O)c2ccc(S(=O)(=O)N(C)Cc3ccccc3)cc2)o1` gave VP16 counter 2.24µM*, RORg inh 0.794µM*, Sfp inh 16.3% and PINK1 modulator 6.0%.
For O=[N+]([O-])c1ccccc1/C=C/C=N/n1c(-c2ccccc2F)n[nH]c1=S the results were ClpP mod -1.0%, VP16 counter -3.5%, Epigenetic derep 5.5%, RORg inh 14.1µM*, Sfp inh 28.2µM* and PINK1 modulator 1.8%.
For COc1ccc(NC(=S)NC(C)c2ccncc2)cc1OC (stereo unspecified) the results were VP16 counter 2.3%, Epigenetic derep -1.2%, RORg inh 4.4%, Sfp inh 4.3% and PINK1 modulator -1.9%.
Cn1c(=O)c2nc(Cl)c(-c3ccccc3)nc2n(C)c1=O was read as ClpP mod 25.1µM*, VP16 counter -2.1%, Epigenetic derep -1.6%, RORg inh -13.2%, Sfp inh -13.5% and PINK1 modulator -0.3%.
For COc1ccc(C(=S)N2CCOCC2)cc1OC(=O)c1cc(OC)c(OC)c(OC)c1 the results were VP16 counter -5.8%, RORg inh 29.1%, Sfp inh 44.7µM* and PINK1 modulator 2.9%.
